Source: PubChem
Dyrk1A ADPGlo – Dyrk1A (rat) kinase inhibition | inhibition, % at 12.5 µM | actives 0.43% (n = 310,000) | Q63470 | ADP-Glo luminescence, NFATc1 peptide; in the data active = inhibition above about 50%
B2AR ag – human beta-2 adrenergic receptor agonism by FAP | P07550 | Am2.2-beta2AR cells, FAP receptor internalization, flow cytometry | response, % (no concentration beside the values) | actives 0.43% (n = 340,000);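 active = response above a set limit, near 3 SD of response in nonfluorescent compounds, cut at about 42% in these data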
A1 inh – inhibitors of the anti-apoptotic protein A1, read as caspase activation; caspase activation, % (concentration not given with the values); actives 0.066% (n = 330,000); MEF A1-2A-BIM cells, Caspase-Glo 3/7 luminescence, 3 h; percent of clofoctol response, vehicle zero; AID 2462;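 active = over half of replicate activation scores above 10%, or exactly half above 10 with the replicate mean above 10; inconclusive = replicate mean below 10 yet half the replicates above 10; inactive = over half of replicates below 10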
dFosB act – activators of mouse delta FosB homodimer | P13346 | purified delta FosB, TAMRA-CDK5 oligo fluorescence polarization; percent of positive-control signal above neutral wells | AID 493131 | actives 0.99% (n = 340,000) | activation, % at 25 µM;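 active = mean activation above about 17%, with every replicate also reaching it, limit read from the data, passing the limit was not always enough; inconclusive = only one of the two conditions met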
Target sequence (P13346 whole entry, looked up): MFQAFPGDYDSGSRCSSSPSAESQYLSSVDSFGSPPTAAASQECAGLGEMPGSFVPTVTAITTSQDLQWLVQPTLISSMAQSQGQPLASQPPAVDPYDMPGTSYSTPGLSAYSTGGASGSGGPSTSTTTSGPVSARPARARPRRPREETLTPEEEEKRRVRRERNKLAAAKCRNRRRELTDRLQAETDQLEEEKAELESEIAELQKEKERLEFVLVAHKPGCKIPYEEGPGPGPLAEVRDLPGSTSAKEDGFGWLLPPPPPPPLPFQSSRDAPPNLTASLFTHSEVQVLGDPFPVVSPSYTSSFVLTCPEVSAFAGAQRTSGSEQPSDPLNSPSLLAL
Beta2AR ag CP1 – agonists of human beta-2 adrenergic receptor; shares compounds with B2AR ag; Am2.2-beta2AR cells, FAP surface receptor, flow cytometry; stronger effect = lower value; percent response (surface receptor), % at 10 µM; actives 25% (n = 1,100); AID 540358;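 active = surface receptor percent response at or below 58%, roughly 3 SD from nonfluorescent compounds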
FAP fluor counter – counter-screen for beta-2AR agonists: fluorescence in Am2.2 cells. shares compounds with B2AR ag. FAP fluorogen flow cytometry, fluorescence counterscreen; stronger effect = lower value. calls only at 10 µM. 1,100 tested, under 10 active;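 active = percent response below a set limit in fluorescence channel 1 and below 50% in channel 8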
Hits are given with their value; n = inactive; u = inconclusive; x = no result shown. Most compounds without a hit are left out; they make up all but 1.6% or so of the library.

SMILES	Dyrk1A ADPGlo	B2AR ag	A1 inh	dFosB act	Beta2AR ag CP1	FAP fluor counter
NC(=O)CC(NC(=O)c1ccccc1)c1ccc(N2CCN(c3ccccn3)CC2)c([N+](=O)[O-])c1 (stereo not drawn)	n	n	n	n	n	n
CCCCN(C)CCNC(=O)c1cc(-c2cccnc2)nc2ccc(S(=O)(=O)N3CCC(C)CC3)cc12	n	46.4	n	u	n	n
COC(=O)c1ccc(Nc2cc(C)nc3ccc(C)cc23)cc1	n	n	n	n	x	x
CCOC(=O)c1c(NC(=O)CN2C(=O)c3ccccc3C2=O)sc(Cc2ccc3c(c2)OCO3)c1C	n	n	n	n	x	x
O=c1c(Cl)c(O)ccn1C1OC(CO)C(O)C1O (stereo not drawn)	n	n	x	n	x	x
COc1ccc(CCN=C(C)c2cc(C)c(C)cc2O)cc1OC	n	n	n	n	x	x
Cc1cc(C)n(-c2nc(SCC(=O)Nc3nccs3)c3c4c(sc3n2)COC(C)(C)C4)n1	n	93	n	n	n	n
COc1cc(NC(=O)c2ccc3c(c2)OCO3)ccc1NC(=O)c1ccco1	n	n	n	n	n	n
CCOc1ccc2nc(NC(=O)CSc3nc4cccnc4n3C)sc2c1	n	49	n	u	n	n
CN(CC(=O)N1CCN(c2ccccn2)CC1)S(=O)(=O)c1ccc(Cl)cc1	n	110	n	n	33	n
COc1ccc2c(c1)CCCC21SC(NC(C)=O)=NN1C(C)=O (stereo not drawn)	x	n	n	n	x	x
O=C(Nc1nnc(-c2ccco2)o1)c1ccc(S(=O)(=O)N2CCCC2)cc1	n	n	n	n	x	x
CCc1cccc(NC(=O)C2CCN(S(=O)(=O)c3ccc4[nH]c(=O)ccc4c3)CC2)c1	n	n	n	n	x	x
COc1ccc2ccccc2c1/C=N/NC(=O)c1nnn(-c2nonc2N)c1C(C)C	n	n	n	n	x	x
O=C1CC(c2ccccc2)(c2ccccc2)c2ccccc21	n	59	x	n	39	n
COc1ccc(-c2nn(-c3ccccc3)cc2/C=N/NC(=O)c2ccc3c(c2)OCO3)cc1	x	x	n	x	x	x
Cn1cc(C(=O)c2ccc(Cl)cc2Cl)cc1C(=O)N/N=C(\N)COc1ccc(F)cc1	n	n	n	n	x	x
Cc1ccc(NC(=O)c2cc(N3C(=O)C=CC3=O)ccc2N2CCOCC2)cc1	n	123.1	x	n	42.3	n
COc1ccc(/C(C)=N/NC(=O)c2ccncc2)cc1	n	n	n	n	x	x
CC(C)(C)C(=O)Nc1ccccc1N1CCN(c2ccc(F)cc2)CC1	n	67	n	n	n	n
Cc1ccc(C)c(NC(=O)NNC(=O)c2cc3ccccc3cc2O)c1	n	n	n	u	x	x
COc1ccc(/C=N/NC(=O)c2nc(Cl)c(Cl)c(N)c2Cl)cc1COc1ccc(F)cc1F	n	n	n	n	x	x
CC(C)C[C@@H](CN1CCC[C@@H]1CN1C(=O)C(=O)NC[C@@H]1Cc1ccccc1)N1C[C@H](Cc2ccc(O)cc2)N(CCc2ccccc2)C(=O)C1=O	n	n	x	n	x	x
COCCCNC(=O)COc1cc2c(c3oc(=O)c(C)c(C)c13)CCC(C)(C)O2	n	n	n	n	x	x
Clc1ccccc1-c1ncnc2ccc(Br)cc12	n	95.9	n	n	n	n
SMILES	Dyrk1A ADPGlo	B2AR ag	A1 inh	dFosB act	Beta2AR ag CP1	FAP fluor counter
COc1cccc(-c2c(C(=O)N/N=C/c3ccoc3)nnn2-c2nonc2N)c1	n	n	n	n	x	x
COc1cccc(/C=N/NC(=O)CSc2nnc(C)n2-c2ccccc2)c1O	n	n	n	n	x	x
CCOc1ccc(-c2ccc(SCC(=O)Nc3nnc(CC)s3)nn2)cc1	n	n	n	n	x	x
Cc1ccc(S(=O)(=O)Nc2ccncc2)c(C)c1N(C)S(=O)(=O)c1ccc(F)cc1	n	83.9	n	n	n	n
CCOC(=O)c1ccc(NC(=O)c2ccccc2[N+](=O)[O-])cc1	n	n	n	n	x	x
CN(C)CC(C(=O)c1ccccc1)c1ccccc1 (stereo not drawn)	n	56.4	n	n	n	n
Cc1cc(S(=O)(=O)N2CCCC2)ccc1OCC(=O)Nc1ccccc1	n	n	n	n	n	n
CCOC(=O)c1c(NC(=O)COc2ccccc2OCC)sc2c1CC(C)(C)NC2(C)C	n	61.6	n	n	n	n
Nc1cc(N)cc(-c2nc3ccccc3o2)c1	n	43.0	n	n	n	n
COc1cc(C2CC(c3cccnc3)=NN2c2ccc(F)cc2)cc(OC)c1OC (stereo not drawn)	n	n	n	n	x	x
CCOC(=O)c1ccccc1NC(=O)Cn1c(-c2nonc2N)nc2ccccc21	n	n	n	n	x	x
COc1ccc(-c2nc(Cn3c(SCc4cccc(F)c4)nc4ccncc43)c(C)o2)cc1OC	n	n	n	u	x	x
O=C(Nc1nc2cc3c(cc2s1)OCCO3)c1cccc(N2C(=O)CCC2=O)c1	n	n	n	n	x	x
O=C(CN1CCc2ccccc2C1)Nc1ccccc1N1CCCCCC1	n	110	n	n	n	n
O=C(Nc1ccc2oc(-c3ccccc3F)nc2c1)c1ccccc1F	n	n	n	n	n	n
CCCCOc1cccc(C(=O)Nc2ccc(NC(=O)c3ccco3)cc2)c1	n	68.6	n	n	34.6	n
CCOc1cc(NC(=S)NCC2CCCO2)c(OCC)cc1NC(=O)c1ccccc1 (stereo not drawn)	n	n	n	n	x	x
CC1CCN(S(=O)(=O)c2ccc(C(=O)Nc3nnc(-c4ccco4)o3)cc2)CC1	n	51	n	n	n	n
COc1ccc(C(CCNCc2ccc(N(C)C)cc2)c2ccccc2OC)cc1 (stereo not drawn)	n	n	n	n	n	n
O=C(CCS(=O)(=O)c1ccccc1)N(CCCN1CCOCC1)c1nc2c(F)cccc2s1	x	111	n	n	n	n
Nc1nonc1-n1nnc(C(=O)N/N=C/c2cccs2)c1-c1ccc2c(c1)OCO2	n	n	n	n	x	x
CCN(CC)CCN1C(=O)/C(=C\c2ccc(Cl)c([N+](=O)[O-])c2)SC1=Nc1ccc(OC)cc1	n	n	n	u	x	x
O=C(O)Cn1cc(/C=C/[N+](=O)[O-])c2ccccc21	n	n	n	n	x	x
O=C(O)c1cccc(Oc2ccc(C(=O)O)c([N+](=O)[O-])c2)c1	x	n	x	n	x	x
CN1CCN(Cc2cc(COCc3ccccc3)c3cccnc3c2O)CC1	n	n	n	n	n	n
